About 83,000 compounds went through this panel and 20% of them were active in at least one assay; those are over-represented in the sample as a whole.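 Interpretation: 100, growth as untreated; towards 0, rising growth inhibition; 0, no net growth; 0 to -100, cell death. Compounds scoring below 10 were considered active.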 A number with no mark means an inactive call. The source made the active and inactive calls.
Experiments:
Assay in all cases: NCI-60 one-dose screen, 48 h (100 = growth as untreated, 0 = no growth, -100 = all killed)
Details in all cases: 10 µM unless noted
NCI-H23 lung = test system: NCI-H23 lung
NCI-H226 lung = test system: NCI-H226 lung
NCI-H322M lung = test system: NCI-H322M lung
NCI-H460 lung = test system: NCI-H460 lung
HOP-92 NSCLC = test system: HOP-92 NSCLC
NCI-H522 lung = test system: NCI-H522 lung
A549/ATCC NSCLC = test system: A549/ATCC NSCLC
786-0 renal = test system: 786-0 renal
COLO 205 colon = test system: COLO 205 colon
DU-145 prostate = test system: DU-145 prostate
K-562 leukemia = test system: K-562 leukemia
MALME-3M melanoma = test system: MALME-3M melanoma
RXF 393 renal = test system: RXF 393 renal
SF-268 CNS = test system: SF-268 CNS
SF-295 CNS = test system: SF-295 CNS
SF-539 CNS = test system: SF-539 CNS
UACC-257 melanoma = test system: UACC-257 melanoma
M14 melanoma = test system: M14 melanoma
HOP-62 NSCLC = test system: HOP-62 NSCLC
MDA-MB-231 breast = test system: MDA-MB-231 breast

SMILES	growth (NCI-H23 lung)	growth (NCI-H226 lung)	growth (NCI-H322M lung) [%]	growth (NCI-H460 lung)	growth (HOP-92 NSCLC)	growth (NCI-H522 lung)	growth (A549/ATCC NSCLC)	growth (786-0 renal)	growth (COLO 205 colon)	growth (DU-145 prostate)	growth (K-562 leukemia)	growth (MALME-3M melanoma)	growth (RXF 393 renal)	growth (SF-268 CNS)	growth (SF-295 CNS)	growth (SF-539 CNS)	growth (UACC-257 melanoma)	growth (M14 melanoma)	growth (HOP-62 NSCLC)	growth (MDA-MB-231 breast)
COc1ccc(-c2cc(C(=O)NCc3ccccc3)nn2-c2ccc(S(C)(=O)=O)cc2)cc1OC	105%	98.5%	122	108%	73%	87.4%	93.8%	98.6%	116%	105%	105%	108%	110%	97.3%	98.1%	95.2%	105%	111%	–	–
CCOC(=O)c1ccc(Nc2nc(NN)nc(-c3ccc(OC)cc3)c2C#N)cc1	115%	112%	123	–	–	103%	105%	99.3%	116%	113%	1.69% (active)	92.4%	124%	98.2%	111%	110%	46%	71.6%	109%	85.1%
CCOC(=O)/C=C/c1cccc2c1C(=O)NC(C)(c1cc3cc(Cl)ccc3oc1=O)N2 (stereo not drawn)	50.9%	46.1%	56.4	47.4%	–	33.8%	47.2%	31.4%	31.7%	37.7%	19%	32.7%	-1.81% (active)	45.5%	19.3%	38.5%	44.3%	22.3%	–	32.1%
COc1ccc(NC(=O)Cn2c(/C=C/c3cccc([N+](=O)[O-])c3)nc3ccccc3c2=O)cc1	81.7%	12.8%	–	63%	-0.339% (active)	94.4%	84.7%	-15.8% (active)	98.8%	93.9%	–	77%	-6.3% (active)	71.6%	79.2%	7.2% (active)	98.8%	76.7%	40.9%	15.8%
CN(C)CCCNC(=O)c1cc(NC(=O)c2cc(NC(=O)c3ccc(C#Cc4ccccc4)cc3)cn2C)cn1C	-42.7% (active)	4.56% (active)	–	-28.9% (active)	-26% (active)	-95.3% (active)	-14.8% (active)	-86.9% (active)	-74.9% (active)	18.2%	-54.9% (active)	-95.8% (active)	-37.7% (active)	18.1%	-91.8% (active)	-84.1% (active)	43.8%	-79.8% (active)	8.16% (active)	-68.8% (active)
CN(C)c1nc(NCCNS(=O)(=O)c2ccc(C(=O)/C=C/c3ccc(F)cc3)cc2)nc(Nc2ccc(F)cc2)n1	-84% (active)	-74.4% (active)	–	-75.2% (active)	–	-96.1% (active)	-56.4% (active)	-85.6% (active)	-85.7% (active)	-83.9% (active)	-21.9% (active)	-83.3% (active)	-97% (active)	-59% (active)	-78.3% (active)	-99.7% (active)	-80.6% (active)	-83% (active)	-71.2% (active)	-93% (active)
N#Cc1c(-c2cccc(O)c2O)cc(-c2ccc3ccccc3c2)[nH]c1=O	52.1%	68.3%	–	41.7%	28%	51.3%	84.9%	64.1%	84%	57%	67.1%	59.1%	39.3%	58.6%	83.6%	28.8%	99.9%	65.1%	49.2%	–
Cc1ccc(C(=O)NN2C(=O)/C(=C/C=C/c3ccc([N+](=O)[O-])o3)SC2=S)cc1	-84% (active)	-95.6% (active)	–	-57.6% (active)	–	-90.7% (active)	-76.5% (active)	-86% (active)	-83.9% (active)	-100% (active)	6.34% (active)	-98% (active)	-90% (active)	-86.7% (active)	-87.6% (active)	-96.6% (active)	-81.5% (active)	-70.6% (active)	-70% (active)	-96.4% (active)
Nc1cc2ccccc2c(=O)n1NC(=O)c1ccc(I)cc1	97.3%	99.9%	–	100%	106%	93.1%	94.6%	99.3%	105%	102%	90.4%	97.4%	108%	94.9%	97.6%	96.5%	93.3%	102%	98.5%	–
COc1ccc(-c2nc3cc(C)ccc3n2CC(=O)N=Nc2c(O)[nH]c3ccc(Cl)cc23)cc1	-62.9% (active)	-34.1% (active)	10.1	10.6%	–	14.9%	-62.4% (active)	11%	-39.7% (active)	15%	4.54% (active)	-56.9% (active)	-63.2% (active)	21.6%	-67.5% (active)	-52.7% (active)	-31.2% (active)	-44.6% (active)	–	-43.8% (active)
CN1CCN(c2ccc3c(c2)nc(NNC(=O)c2cnccn2)c2cccn23)CC1	1.16% (active)	-7.98% (active)	–	2.41% (active)	-29.3% (active)	-16.7% (active)	0.0581% (active)	-95.5% (active)	-64% (active)	-9.7% (active)	–	-24.5% (active)	-65.1% (active)	10.6%	-81.3% (active)	-41.3% (active)	-48.6% (active)	-78.1% (active)	-24.4% (active)	-35.1% (active)
COc1ccc(-c2nc3cc(C)ccc3n2CC(=O)N=Nc2c(O)[nH]c3ccc(OC)cc23)cc1	-65.1% (active)	-66.6% (active)	–	-48% (active)	–	-40.9% (active)	-49.7% (active)	-69.3% (active)	-68.2% (active)	8.56% (active)	-28.5% (active)	-94.6% (active)	-82.9% (active)	-8.44% (active)	-72.9% (active)	-99% (active)	-78% (active)	-83.2% (active)	-70.5% (active)	-76.3% (active)
Cc1cc(=O)oc2cc(OCCCCOc3ccc(/C=C/C(=O)Nc4ccccc4N)cc3)ccc12	76%	47.9%	–	45.2%	–	35.7%	46.9%	49.5%	44.9%	65.7%	35%	90.8%	90.9%	49.4%	63.1%	53.1%	82.4%	79.5%	69.7%	48.2%
COc1c(F)ccc(C(=O)Nc2ccc3nc(NC(=O)C4CCCN(S(=O)(=O)c5ccc(Cl)cc5)C4)sc3c2)c1F (stereo not drawn)	85.7%	76%	86.6	81.3%	–	76.6%	65.6%	54.7%	77.8%	93.4%	59.2%	90.5%	8.75% (active)	77.4%	63.6%	66.8%	82.4%	75.6%	–	81.1%
O=C(CN1C(=O)/C(=C/c2ccccc2F)SC1=S)N1CCOCC1	89.1%	66.5%	90.3	102%	–	-83.2% (active)	95.5%	74.9%	98.5%	56.3%	19.2%	51.8%	71.8%	99.1%	108%	82.3%	89.6%	79.4%	–	92%
COc1cc2oc(-c3cccc(C(=O)Nc4ccc(Cl)cc4)c3)cc(=O)c2c(OCCNC(=O)[C@H](CCC(=O)OC(C)(C)C)NC(=O)OC(C)(C)C)c1OC	106%	95.9%	–	101%	84.2%	89%	92.8%	93.4%	117%	108%	81.5%	106%	84.3%	81.8%	94.5%	87.8%	107%	106%	95.3%	85.4%
CN(C)CCn1c2ccccc2c2nc3cc(C(F)(F)F)ccc3nc21	34.6%	53.2%	–	8.31% (active)	–	30.7%	21.7%	32.9%	14%	31.4%	19.3%	25.9%	42.7%	52.4%	27.9%	26.3%	45.1%	40.7%	38.8%	37.2%

— PubChem BioAssay (NCI)
